High-throughput results as filed in PubChem.
PrPC TRFRET: inhibitors of human cell surface prion protein PrPC. TR-FRET read-out. inhibition, % at 13.8 µM. actives 0.43% (n = 370,000). AID 720596; in the data active = inhibition above about 24%; note: 0% = median of the test wells and 100% = reference compound wells
Vc quorum ag: inducers of Vibrio cholerae quorum light production without autoinducers | V. cholerae BH1578 lux reporter, luminescence, 6 h | activation, % at 18.7 µM | AID 588436 | actives 0.16% (n = 350,000); in the data active = activation mostly above about 9.7%, no sharp cut-off
PrP UTR inh: inhibition of PrP 5' UTR reporter expression. inhibition, % (no concentration beside the values). actives 0.35% (n = 340,000). cell-based PrP 5' UTR mRNA reporter, plate reader; in the data active = inhibition above about 52%; note: 0 = median of the neutral control wells
PriA SSB inh: inhibitors of Klebsiella pneumoniae PriA binding to SSB C-terminal tail; AlphaScreen SSBct-PriA binding, biotinylated peptide; inhibition, % at 33 µM; actives 0.6% (n = 430,000); in the data active = inhibition mostly above about 37%, no sharp cut-off; inactive = mostly below about 20%;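 note: plate controls were negative control peptide for no effect and reference peptide for full effect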
FadD28 binding: blocks FadD28 binding to the bisubstrate probe; fluorescence polarization; inhibition, % at 12.5 µM; actives 0.22% (n = 360,000); AID 588549; in the data active = inhibition above about 8.5%, passing the limit was not always enough
PrPC confirm: confirmation of inhibitors of cell surface human prion protein. cell surface PrPC level, TR-FRET. actives 65% (n = 1,500). inhibition, % at 13.8 µM. shares compounds with PrPC TRFRET; in the data active = inhibition above about 25%
LD9 tox: LD9 cell cytotoxicity, PrPc inhibitor counter-screen; inhibition, % at 13.8 µM; AID 743201; shares compounds with PrPC TRFRET; LD9 cells cytotoxicity, luminescence viability; actives 29% (n = 1,500); in the data active = inhibition above about 9.5%
Numbers without * were called inactive; i = inactive; . = no result given. Hits are enriched below; roughly 1.4% of the tested compounds scored in any of these assays.

SMILES	PrPC TRFRET	Vc quorum ag	PrP UTR inh	PriA SSB inh	FadD28 binding	PrPC confirm	LD9 tox
COc1ccc(S(=O)(=O)N2CCCCC2c2cc(C(=O)Nc3ccc4c(c3)OCO4)no2)cc1 (stereo unspecified)	28*	-1	.	.	-2	18	-3
OC(CN1C2=NCCN2c2ccccc21)c1ccc2c(c1)OCO2 (stereo unspecified)	53*	0	1	10	2	2	5
Cc1cc2cc(CNC(=O)c3cccc(F)c3)ccc2n1C	.	.	.	-6	.	.	.
COc1cc(C=NN2C(=O)CSC2=S)ccc1O	.	.	.	3	.	.	.
CCOc1cc(/C=C2/NC(=O)N(CC(=O)Nc3cccc(C)c3)C2=O)ccc1OC	-7	.	-3	-17	-1	.	.
COc1cc(Cn2nc(-c3cccs3)c3sc(N4CCOCC4)nc3c2=O)cc(OC)c1	.	.	.	5	.	.	.
CCC(=O)Nc1ccc(S(=O)(=O)NCC(C)(O)Cc2ccco2)c(C)c1 (stereo unspecified)	.	.	.	-6	.	.	.
Fc1ccc(-c2c[nH]c(=S)n2Cc2ccccc2)cc1	-3	-2	-16	8	2	.	.
CCOC(=O)c1sc(NC(=O)C2COc3ccccc3O2)nc1-c1ccccc1 (stereo unspecified)	.	.	.	-15	.	.	.
O=C(Cc1ccc(-n2c(=O)c3ccccc3n(Cc3ccccc3F)c2=O)cc1)NCC1CCCO1 (stereo unspecified)	67*	0	-23	1	-5	4	-4
Cc1onc(-c2c(F)cccc2Cl)c1C(=O)Nc1nnc(C(F)(F)F)s1	62*	8	-12	-22	-3	81*	5
CC(NCC(O)COc1ccc(-c2ccccc2)cc1)c1ccccc1 (stereo unspecified)	.	.	.	1	.	.	.
CCOC(=O)c1csc(NC(=O)c2ccccc2)n1	12	0	-38	-2	0	.	.
O=C(Nc1ccc(S(=O)(=O)C(F)F)cc1)c1cccc(S(=O)(=O)N2CCOCC2)c1	29*	i	-17	-5	-3	16	16*
O=C(O)CCCCCCC1C(=O)NC(=O)N1CCC(O)C1CCCCC1 (stereo unspecified)	27*	i	-14	-11	-2	19	-8
CCOC(=O)c1csc(NC(=O)c2ccc(OCC)cc2)n1	30*	i	-7	-8	-4	20	-1
O=C(Nc1ccncc1)c1cccc(S(=O)(=O)N2CCc3ccccc32)c1	25*	0	-3	3	-5	25*	13*
CS(=O)(=O)N1CCC[C@H]1C(=O)Nc1sc2c(c1C#N)CCC2	.	.	.	-1	.	.	.
O=C(NC(=S)NCCO)c1sc2ccccc2c1Cl	78*	-5	-51	-1	-1	80*	-4
N#Cc1c([N+](=O)[O-])cc([N+](=O)[O-])cc1S(=O)(=O)Cc1ccccc1	42*	-1	-30	-18	-18	84*	98*
Cc1cc(C)nc(NC(=O)c2ccc(COc3ccccc3Cl)cc2)c1	27*	i	-25	-28	-3	24	-2
Cc1ccc(C)c(S(=O)(=O)Nc2ccc(O)c3ccccc23)c1	-15	i	-20	-1	0	.	.
O=C(O)c1ccc(/C=N/NC(=O)c2ccc3c(c2)OCCO3)cc1	5	0	-2	.	-2	.	.
CCc1cc(=O)oc2cc(OC(C)=O)cc(OC(C)=O)c12	47*	i	-4	-2	1	46*	-6
Nc1ccc2ccc(NS(=O)(=O)N3CCCCC3)cc2c1	31*	.	.	.	.	12	9
SMILES	PrPC TRFRET	Vc quorum ag	PrP UTR inh	PriA SSB inh	FadD28 binding	PrPC confirm	LD9 tox
CCN1/C(=C/C=C/C2=[N+](CC)c3ccccc3C2(C)C)C(C)(C)c2ccccc21	77*	i	.	.	-24	96*	78*
CC(C)c1oc(=O)cc2c1[C@@H](O)[C@H]1OC(=O)[C@@]3(C)C[C@@H](O)[C@@H](O)[C@@]2(C)C13 (stereo partly specified)	64*	-1	-69	-4	0	58*	11*
O=C(c1cc(-c2ccc3c(c2)OCCO3)on1)N1CCN(c2cccc(Cl)c2)CC1	.	.	.	-9	.	.	.
O=c1[nH]c(CN2CCN(c3ccc(O)cc3)CC2)nc2scc(-c3ccc(Cl)cc3)c12	26*	1	-4	11	-2	39*	13*
CCCOC(=S)NC(=O)c1sc2ccccc2c1Cl	32*	-7	.	3	-3	38*	-3
O=C(c1csc(-c2ccccc2)n1)N1CCC2(CC1)OCCS2	.	.	.	-15	.	.	.
COc1ccc(Br)cc1C(C[N+](=O)[O-])c1c(N)n(C)c(=O)n(C)c1=O (stereo unspecified)	68*	i	-5	-7	-6	38*	33*
Cc1ccc(-c2cc3c(SCC(=O)NCc4ccco4)nccn3n2)cc1	.	.	.	-25	.	.	.
Cc1ccc(C(=O)Nc2cccc(C(=O)NCc3ccccc3)c2)cc1	37*	0	1	-6	-1	24	6
Cc1ccc(-c2cc(C(=O)N(C)Cc3cnn(C)c3C)c3cc(Br)ccc3n2)cc1	75*	i	-5	11	-3	90*	4
O=C(CCC(=O)c1cccs1)NC(c1ccccc1)c1ccccc1	33*	i	-4	3	-1	-2	-2
CCN(CC)C(=O)c1cccc(-c2csc(C(C)(O)c3ccncc3)n2)c1 (stereo unspecified)	40*	0	.	.	-3	30*	7
C/C(CC(C)C)=N/Nc1ccc([N+](=O)[O-])cc1[N+](=O)[O-]	-1	i	-15	.	-4	.	.
CCCC(=O)NC(c1ccc(Cl)cc1Cl)c1ccc2cccnc2c1O (stereo unspecified)	28*	-1	37	-9	-1	24	12*
CCOC(=O)C=C1Nc2ccccc2SC1=O	.	.	.	-14	.	.	.
CNc1ccccc1C(=O)OC(C)C(=O)Nc1ccc(Cl)cn1 (stereo unspecified)	25*	i	-6	-89	-3	38*	0
CCCOc1ccc(C(O)=C2C(=O)C(=O)N(CCN3CCOCC3)C2c2ccccc2)cc1 (stereo unspecified)	.	.	.	-15	.	.	.
CCC(C)C(=O)Nc1cc(C(=O)OC)ccc1C(=O)OC (stereo unspecified)	.	0	-18	-4	-4	.	.
COc1ccc(Cl)c2sc(N(CCCN3CCOCC3)C(=O)c3ccn(C)n3)nc12	.	.	.	1	.	.	.
Cc1nn(Cc2ccc(Cl)c(Cl)c2)c(C)c1NC(=O)c1cc(-c2ccco2)on1	38*	0	-17	-4	-3	31*	1
